# Data taken from PubChem BioAssay (Tox21).
# Values joined by “and” are separate entries in the source; they are usually repeats but may differ in a detail not shown here. Identical values can stand only once. Results filed as inconclusive are left out. Entries that show only a call come without a potency. More than one record can exist for a structure, and the calls need not agree. Active and inactive are the calls of the source. Unless noted, calls come from the whole dose curve; as a rule, active = well fitted curve in the direction sought with a large enough effect in the repeat runs; inconclusive = weak or mixed curves; inactive = no such curve, though single readings can be large; an effect the other way counts as inactive or inconclusive.
# Key:
# [1] = qHTS assay to identify small molecule antagonists of the glucocorticoid receptor (GR) signaling pathway - cell viability counter screen (AID 720693); note: nearly all actives have a fitted effect of over 55% in size
# [2] = qHTS assay for identifying genotoxic compounds that show differential cytotoxicity against isogenic chicken DT40 cell lines with known DNA damage response pathways - wild type cell line (AID 743012); note: nearly all actives have a fitted effect of over 60% in size; note: potency is the fitted concentration of half-maximal effect
# How it was run: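 Cells (DT40 wild type, 300/well) are treated with DMSO-dissolved compounds after a ~0.5 h pre-incubation and kept 40 h at 37 C/5% CO2. Viability is then measured by CellTiter-Glo luminescence following 30 min at room temperature.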
# [3] = qHTS assay for identifying genotoxic compounds that show differential cytotoxicity against isogenic chicken DT40 cell lines with known DNA damage response pathways - Rev3 mutant cell line (AID 743014); note: nearly all actives have a fitted effect of over 55% in size; note: potency is the fitted concentration of half-maximal effect
# [4] = qHTS assay for identifying genotoxic compounds that show differential cytotoxicity against isogenic chicken DT40 cell lines with known DNA damage response pathways - Rad54/Ku70 mutant cell line (AID 743015); note: nearly all actives have a fitted effect of over 60% in size; note: potency is the fitted concentration of half-maximal effect
# [5] = qHTS assay to identify small molecule antagonists of the androgen receptor (AR) signaling pathway - cell viability counter screen (AID 743033; note: nearly all actives have a fitted effect of over 45% in size)
# [6] = qHTS assay to identify small molecule antagonists of the androgen receptor (AR) signaling pathway using the MDA cell line - cell viability counter screen (AID 743041; note: nearly all actives have a fitted effect of over 45% in size)
# How it was run: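 MDA-kb2 AR-luc cells (MMTV-luciferase, AR/GR responsive) treated with compounds plus R1881 agonist for 16 h at 37C. CellTiter-Fluor added at 15.5 h; fluorescence read after 30 min in the same wells.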
# [7] = qHTS assay to identify small molecule antagonists of the thyroid receptor (TR) signaling pathway - cell viability counter screen (AID 743064); note: nearly all actives have a fitted effect of over 50% in size; note: potency is the fitted concentration of half-maximal effect
# How it was run: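 Same-well viability check: GH3.TRE-Luc cells stimulated with 1 nM T3 alongside test compound for 23.5 h, followed by CellTiter-Fluor fluorescence.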
# [8] = qHTS assay to identify small molecule antagonists of the thyroid receptor (TR) signaling pathway (AID 743065); note: nearly all actives have a fitted effect of over 55% in size; note: potency is the fitted concentration of half-maximal effect
# How it was run: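 GH3.TRE-Luc rat pituitary cells (two TREs driving luciferase) were dosed with compound, then stimulated with 1 nM T3 (final) for 23.5 h at 37 C. ONE-Glo luminescence was the read-out, with CellTiter-Fluor fluorescence as the cytotoxicity counter-screen.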
# [9] = tested on: thyroid hormone receptor (rat, GH3 cells); assay: qHTS assay to identify small molecule agonists of the thyroid receptor (TR) signaling pathway (AID 743066; calls by dose curve)
# [10] = biological target: Estrogen receptor (Homo sapiens) (UniProt P03372); assay: qHTS assay to identify small molecule antagonists of the estrogen receptor alpha (ER-alpha) signaling pathway (AID 743069; active = well fitted curve in the direction sought with a large enough effect in the signal ratio in the repeat runs, not every such curve was filed as active; the % refers to the signal ratio)
# Sequence of Estrogen receptor (Homo sapiens) (P03372 whole entry, looked up): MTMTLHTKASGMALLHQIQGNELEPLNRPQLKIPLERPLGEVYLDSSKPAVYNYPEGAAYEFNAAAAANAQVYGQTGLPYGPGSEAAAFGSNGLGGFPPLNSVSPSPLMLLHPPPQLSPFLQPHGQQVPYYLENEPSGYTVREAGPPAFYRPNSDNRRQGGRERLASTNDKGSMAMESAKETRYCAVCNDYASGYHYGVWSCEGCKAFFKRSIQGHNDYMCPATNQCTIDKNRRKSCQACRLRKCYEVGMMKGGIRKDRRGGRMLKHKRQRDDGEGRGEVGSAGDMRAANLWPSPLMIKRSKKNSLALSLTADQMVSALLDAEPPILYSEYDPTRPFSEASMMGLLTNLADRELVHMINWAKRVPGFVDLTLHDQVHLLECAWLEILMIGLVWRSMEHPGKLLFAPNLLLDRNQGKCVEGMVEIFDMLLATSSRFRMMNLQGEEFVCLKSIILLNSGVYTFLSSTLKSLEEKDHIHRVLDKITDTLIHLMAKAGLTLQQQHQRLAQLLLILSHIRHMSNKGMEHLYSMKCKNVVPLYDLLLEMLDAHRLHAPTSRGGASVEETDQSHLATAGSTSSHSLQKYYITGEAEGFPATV
# How it was run: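 HEK293 ER-alpha-UAS-bla GripTite cells, held overnight in 2% charcoal-stripped FBS, 5,000 cells/well, preincubated 4 h, then compound plus 17beta-estradiol for 18 h at 37C. Beta-lactamase read by LiveBLAzer B/G FRET substrate, 2 h at room temperature.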
# [11] = qHTS assay to identify small molecule antagonists of the estrogen receptor alpha (ER-alpha) signaling pathway - cell viability counter screen (AID 743074; calls by dose curve;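 note: HEK293 cells carrying ER-alpha-UAS-bla reporter stimulated with 17beta-estradiol; nearly all actives have a fitted effect of over 45% in size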)
# [12] = biological target: Estrogen receptor (Homo sapiens) (UniProt P03372); assay: qHTS assay to identify small molecule agonists of the estrogen receptor alpha (ER-alpha) signaling pathway (AID 743075; calls by dose curve)
# [13] = biological target: Estrogen receptor (Homo sapiens) (UniProt P03372); assay: qHTS assay to identify small molecule agonists of the estrogen receptor alpha (ER-alpha) signaling pathway using the BG1 cell line (AID 743079); note: nearly all actives have a fitted effect of over 20% in size; note: potency is the fitted concentration of half-maximal effect
# [14] = qHTS assay to identify small molecule antagonists of the estrogen receptor alpha (ER-alpha) signaling pathway using the BG1 cell line (AID 743080; calls by dose curve;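 note: BG1 cells stimulated with 17beta-estradiol alongside compound; series mostly up to about 70 µM; nearly all actives have a fitted effect of over 25% in size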)
# How it was run: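 BG1-Luc-4E2 cells (endogenous full-length ER-alpha, 4xERE luciferase) hormone-starved 5 days in charcoal-stripped FBS, plated 4,000/well for 24 h, then compound plus 17beta-estradiol for 21.5 h at 37 C; ONE-Glo luminescence read.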
# [15] = qHTS assay to identify small molecule antagonists of the estrogen receptor alpha (ER-alpha) signaling pathway using the BG1 cell line - cell viability counter screen (AID 743081);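 note: compound given together with 17beta-estradiol as the ER stimulus; nearly all actives have a fitted effect of over 45% in size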; note: potency is the fitted concentration of half-maximal effect
# Aromatase (Homo sapiens) = Aromatase (Homo sapiens) (UniProt P11511); assay: qHTS assay to identify aromatase inhibitors (AID 743083); note: series mostly up to about 70 µM; nearly all actives have a fitted effect of over 55% in size
# Sequence of Aromatase (Homo sapiens) (P11511 whole entry, looked up): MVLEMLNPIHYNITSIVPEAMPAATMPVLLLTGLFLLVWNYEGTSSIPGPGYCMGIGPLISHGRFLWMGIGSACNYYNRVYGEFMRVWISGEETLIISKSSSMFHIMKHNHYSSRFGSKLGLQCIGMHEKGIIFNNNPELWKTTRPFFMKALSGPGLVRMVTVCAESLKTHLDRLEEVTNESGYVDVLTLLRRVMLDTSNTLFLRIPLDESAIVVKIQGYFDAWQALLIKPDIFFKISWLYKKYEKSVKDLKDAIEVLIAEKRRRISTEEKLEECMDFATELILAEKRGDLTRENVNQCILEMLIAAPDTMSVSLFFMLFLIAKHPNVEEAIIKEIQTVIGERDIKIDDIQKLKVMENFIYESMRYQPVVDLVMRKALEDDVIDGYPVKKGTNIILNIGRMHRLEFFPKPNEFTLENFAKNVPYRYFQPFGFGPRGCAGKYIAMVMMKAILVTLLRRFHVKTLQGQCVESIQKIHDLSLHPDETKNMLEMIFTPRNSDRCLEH
# [16] = biological target: Androgen receptor (Homo sapiens) (UniProt P10275); assay: qHTS assay to identify small molecule antagonists of the androgen receptor (AR) signaling pathway (AID 743035; active = well fitted inhibition curve with a large enough effect in the signal ratio in the repeat runs, not every such curve was filed as active; the % refers to the signal ratio)
# Sequence of Androgen receptor (Homo sapiens) (P10275 whole entry, looked up): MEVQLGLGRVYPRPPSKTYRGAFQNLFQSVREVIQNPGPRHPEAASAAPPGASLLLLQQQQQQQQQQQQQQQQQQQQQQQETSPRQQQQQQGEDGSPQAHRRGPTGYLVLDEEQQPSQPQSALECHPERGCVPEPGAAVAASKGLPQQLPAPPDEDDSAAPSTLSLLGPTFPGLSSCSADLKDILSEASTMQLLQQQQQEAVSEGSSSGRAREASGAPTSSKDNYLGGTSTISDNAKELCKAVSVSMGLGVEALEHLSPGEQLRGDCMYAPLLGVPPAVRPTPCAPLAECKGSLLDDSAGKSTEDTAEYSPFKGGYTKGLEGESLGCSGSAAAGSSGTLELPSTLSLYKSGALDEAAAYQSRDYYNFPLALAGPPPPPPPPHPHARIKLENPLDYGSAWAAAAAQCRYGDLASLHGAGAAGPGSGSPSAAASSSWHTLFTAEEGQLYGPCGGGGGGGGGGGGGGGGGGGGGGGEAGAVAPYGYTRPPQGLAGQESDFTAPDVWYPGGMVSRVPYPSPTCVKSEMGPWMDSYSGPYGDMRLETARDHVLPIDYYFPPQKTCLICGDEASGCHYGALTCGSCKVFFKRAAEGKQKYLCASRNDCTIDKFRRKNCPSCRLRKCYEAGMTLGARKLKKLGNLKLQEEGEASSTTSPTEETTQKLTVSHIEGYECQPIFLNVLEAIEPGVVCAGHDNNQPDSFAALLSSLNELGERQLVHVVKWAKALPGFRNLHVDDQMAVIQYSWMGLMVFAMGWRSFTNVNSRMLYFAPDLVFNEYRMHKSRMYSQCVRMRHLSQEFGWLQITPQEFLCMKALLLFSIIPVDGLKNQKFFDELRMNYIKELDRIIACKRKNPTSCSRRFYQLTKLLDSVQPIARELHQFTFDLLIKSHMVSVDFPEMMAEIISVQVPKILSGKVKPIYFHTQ
# How it was run: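 Antagonism is scored as loss of R1881-driven beta-lactamase reporter expression in HEK293 cells carrying the reporter under a UAS element, after 16 h co-treatment at 37C and a 2 h room-temperature FRET substrate read.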
# [17] = biological target: Androgen receptor (Homo sapiens) (UniProt P10275); assay: qHTS assay to identify small molecule agonists of the androgen receptor (AR) signaling pathway (AID 743036; active = well fitted activation curve with a large enough effect in the signal ratio in the repeat runs, with a control signal flat, not every such curve was filed as active; the % refers to the signal ratio)
# How it was run: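 Agonist activity was scored by beta-lactamase reporter fluorescence in stably transfected HEK293 cells exposed to compounds for 16 h at 37C and 5% CO2. Substrate loading took 2 h at room temperature.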
# [18] = biological target: Androgen receptor (Homo sapiens) (UniProt P10275); assay: qHTS assay to identify small molecule agonists of the androgen receptor (AR) signaling pathway using the MDA cell line (AID 743040; note: nearly all actives have a fitted effect of over 20% in size)
# How it was run: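 MDA-kb2 breast carcinoma cells carrying MMTV-luciferase (responsive to AR and GR), plated 5 h then treated 16 h with compounds at 37C, 0% CO2. Read-out was ONE-Glo luminescence after 30 min at room temperature.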
# [19] = biological target: Androgen receptor (Homo sapiens) (UniProt P10275); assay: qHTS assay to identify small molecule antagonists of the androgen receptor (AR) signaling pathway using the MDA cell line (AID 743042; note: nearly all actives have a fitted effect of over 55% in size)
# How it was run: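 MDA-kb2 breast carcinoma cells carrying MMTV-luciferase (AR/GR responsive) were co-treated with compounds and the agonist R1881 for 16 h at 37C. Inhibition read as ONE-Glo luminescence; CellTiter-Fluor fluorescence measured in parallel for cytotoxicity.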
Structure (SMILES),Potency [1],Potency [2],Potency [3],Potency [4],Potency [5],Potency [6],Potency [7],Potency [8],outcome [9],Potency [10],Potency [11],Potency [12],Potency [13],Potency [14],Potency [15],Potency (Aromatase (Homo sapiens)),outcome [16],outcome [17],outcome [18],outcome [19]
Clc1cc(Cl)c(Cl)cc1Cl,inactive,inactive,inactive,inactive,inactive,inactive,inactive,inactive,inactive,inactive,inactive,inactive,62.1 µM (active) and inactive,inactive,inactive,inactive,–,–,–,–
CN(CCOc1ccc(CC2SC(=O)NC2=O)cc1)c1ccccn1 (stereo not drawn),inactive,inactive and 60.8 µM (active),inactive and 60.8 µM (active),27.1 µM (active),inactive,inactive,inactive,54.2 µM (active),inactive,inactive,inactive,inactive,inactive,inactive,inactive,–,–,–,–,–
CCCCOCCO,inactive,inactive,inactive,inactive,inactive,inactive,inactive,inactive,inactive,inactive,inactive,inactive,inactive,inactive,inactive,inactive,–,–,–,–
Cc1ccc(C)c(C)c1,inactive,inactive,inactive,inactive,inactive,inactive,inactive,inactive,inactive,inactive,inactive,inactive,inactive,inactive,inactive,inactive,inactive,inactive,inactive,inactive
CS(=O)(=O)c1ccc([C@@H](O)[C@@H](CO)NC(=O)C(Cl)Cl)cc1,inactive,4.52 µM (active) and 4.92 µM (active),7.17 µM (active) and 4.38 µM (active),7.17 µM (active) and 4.92 µM (active),inactive,inactive,inactive,inactive,inactive,inactive,inactive,inactive,inactive,inactive,inactive,inactive,–,–,–,–
C[C@@H]1O[C@@H](OC[C@H]2O[C@@H](Oc3c(-c4ccc(O)c(O)c4)oc4cc(O)cc(O)c4c3=O)[C@H](O)[C@@H](O)[C@@H]2O)[C@H](O)[C@H](O)[C@H]1O,inactive,inactive,inactive,inactive,inactive,inactive,–,inactive,inactive,–,inactive,–,–,–,inactive,inactive,inactive,inactive,inactive,inactive
CC1Cc2ccccc2N1NC(=O)c1ccc(Cl)c(S(N)(=O)=O)c1 (stereo not drawn),inactive,inactive,inactive,inactive,inactive,inactive,inactive,inactive,inactive,inactive,inactive,inactive,inactive,inactive,inactive,inactive,–,–,–,–
COC(=O)c1ccc(C(=O)OC)cc1,inactive,inactive,inactive,inactive,inactive,inactive,inactive,inactive,inactive,inactive,inactive,inactive,inactive,inactive,inactive,inactive,–,–,–,–
c1ccc2[nH]cnc2c1,inactive,inactive,inactive,inactive,inactive,inactive,inactive,inactive,inactive,–,inactive,–,–,–,inactive,inactive,–,–,–,–
NC(=O)/N=N/C(N)=O,inactive,inactive,inactive,inactive,inactive,inactive,inactive,inactive,inactive,inactive,–,inactive,inactive,inactive,inactive,inactive,–,–,–,–
CC(C)NCC(O)COc1cccc2ccccc12 (stereo not drawn),inactive,inactive,61.8 µM (active) and inactive,61.8 µM (active) and inactive,inactive,inactive,30.6 µM (active),61.8 µM (active) and 54.5 µM (active),inactive,–,inactive,–,–,–,inactive,inactive,–,–,–,–
CS(=O)(=O)Nc1ccc([N+](=O)[O-])cc1Oc1ccccc1,inactive,inactive,inactive,inactive,inactive,inactive,inactive,inactive,inactive,–,inactive,–,–,–,inactive,inactive,–,–,–,–
Oc1ccc2ccccc2c1N=Nc1ccccc1,inactive,inactive,inactive,inactive,inactive,inactive,inactive and 54.5 µM (active),inactive,inactive,inactive,inactive,inactive,19.3 µM (active) and 30.6 µM (active),–,inactive and 34.4 µM (active),inactive,–,–,–,–
OC[C@@H](O)[C@H](O)[C@H](O)[C@@H](O)CO,inactive,inactive,inactive,inactive,inactive,inactive,inactive,inactive,inactive,inactive,inactive,inactive,inactive,inactive,inactive,inactive,–,–,–,–
O=C(Oc1ccccc1)c1ccc(O)cc1,inactive,inactive,inactive,inactive,inactive,inactive,inactive,inactive,inactive,–,inactive,–,–,–,inactive,inactive,–,–,–,–
CCCCC(CC)COC(C)=O (stereo not drawn),inactive,inactive,inactive,inactive,inactive,inactive,inactive,inactive,inactive,–,inactive,–,–,–,inactive,inactive,–,–,–,–
Cc1cc(O)cc(C)c1Cl,inactive,inactive,inactive,inactive,inactive,inactive,inactive,inactive,inactive,–,inactive,–,–,–,inactive,inactive,–,–,–,–
